Results from PubChem BioAssay (NCATS).
Inconclusive results are not listed. Entries that show only a call come without a potency. The source made the active and inactive calls. The call rests on the fitted dose curve; in most records, active means well fitted inhibition curve with a large enough effect; inconclusive means small, poorly fitted or top-dose-only effect; inactive means no such curve, though single readings can be large or run the other way.

What follows are compounds tested against N-terminal Xaa-Pro-Lys N-methyltransferase 1 (Homo sapiens) (UniProt Q9BV86) (assay: qHTS Assay for Inhibitors of N-terminal methyltransferase 1 (NTMT1): LOPAC validation of the NTMT1 SAHH-coupled ThioGlo3 Assay (AID 1347143; further: nearly all actives have a fitted effect of over 70% in size)). Conditions: recombinant NTMT1, SAHH-coupled ThioGlo3 fluorescence; series mostly up to 114 µM.
Sequence of N-terminal Xaa-Pro-Lys N-methyltransferase 1 (Homo sapiens) (Q9BV86 whole entry, looked up): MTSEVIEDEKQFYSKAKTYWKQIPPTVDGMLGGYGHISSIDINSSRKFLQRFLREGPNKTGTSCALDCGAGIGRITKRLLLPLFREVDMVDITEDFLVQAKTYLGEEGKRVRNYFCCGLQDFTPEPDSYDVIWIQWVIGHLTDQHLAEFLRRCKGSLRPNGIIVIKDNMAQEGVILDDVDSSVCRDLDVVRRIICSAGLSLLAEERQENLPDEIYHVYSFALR
How it was run: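 Fluorescence read-out (excitation 340nm, emission 450nm) of SAH-derived thiol, measured via SAHH coupling and ThioGlo3, taken immediately and after a 30 min room-temperature reaction, then normalized to the background read. Enzyme: NTMT1 at 125nM; cofactor SAM 100uM in the added reagent.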
Potency means the concentration at half of the fitted maximal effect.

Row | Structure (SMILES) | Potency
1 | C[N+](C)(C)CCCCCC[N+](C)(C)C | inactive
2 | Cc1cccc(C)c1OCC(C)N (centres undefined) | inactive
3 | CC(=O)N[C@@H](CS)C(=O)O | inactive
4 | NC(N)=Nc1nc(CSCC/C(N)=N/S(N)(=O)=O)cs1 | inactive
5 | CC(=O)CCCCn1c(=O)c2c(ncn2C)n(C)c1=O | inactive
6 | O=c1c(-c2ccc(O)cc2)coc2cc(O)ccc12 | 50.1 µM (active)
7 | CC(=O)O[C@]1(C(C)=O)CC[C@H]2[C@@H]3C=C(Cl)C4=CC(=O)[C@@H]5C[C@@H]5[C@]4(C)[C@H]3CC[C@@]21C | inactive
8 | CC(C)NCC(O)COc1cccc2[nH]ccc12 (centres undefined) | inactive
9 | CC1=C(/C=C/C(C)=C/C=C/C(C)=C/C(=O)Nc2ccc(O)cc2)C(C)(C)CCC1 | inactive
10 | CCCNC(=O)NS(=O)(=O)c1ccc(Cl)cc1 | inactive
11 | COC(=O)[C@@H]1[C@H]2C[C@H]3c4[nH]c5ccccc5c4CCN3C[C@@H]2CC[C@@H]1O | 79.4 µM (active)
12 | CN(C)CCC(c1ccccc1)c1ccccn1 (centres undefined) | inactive
13 | CCN1CCC[C@H]1CNC(=O)c1cc(S(N)(=O)=O)ccc1OC | inactive
14 | Clc1ccc(Cn2c(CN3CCCC3)nc3ccccc32)cc1 | inactive
15 | CC(C)(C)c1ccc(C(O)CCCN2CCC(C(O)(c3ccccc3)c3ccccc3)CC2)cc1 (centres undefined) | inactive
16 | O=C(NCCN1CCOCC1)c1ccc(Cl)cc1 | inactive
17 | COc1ccccc1N1CCN(CCCNc2cc(=O)n(C)c(=O)n2C)CC1 | inactive
18 | O=C1NCC2(CCN(CCc3ccccc3)CC2)O1 | inactive
19 | CC(=O)c1ccc(S(=O)(=O)NC(=O)NC2CCCCC2)cc1 | inactive
